# Laboratory results reported in PubChem BioAssay.
# For part of these data: Entries with a potency or affinity are not part of this list. Some of the results follow. Active and inactive are the calls of the source.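 Rule for the calls, unless noted: active = fitted half-maximal concentration within the tested dose range, moderate curve steepness, a statistically real signal drop, and little compound fluorescence or tag-binding interference; inactive = the rest.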
# What was measured:
# [1] = target: Cell division control protein 42 homolog (Homo sapiens) (UniProt P60953); experiment: activated mutant Cdc42 GTP-binding inhibitors, dose response, biochemical, multiplex bead flow cytometry, Bodipy-FL-GTP (AID 1333)
# Cell division control protein 42 homolog (Homo sapiens), sequence (P60953 whole entry, looked up): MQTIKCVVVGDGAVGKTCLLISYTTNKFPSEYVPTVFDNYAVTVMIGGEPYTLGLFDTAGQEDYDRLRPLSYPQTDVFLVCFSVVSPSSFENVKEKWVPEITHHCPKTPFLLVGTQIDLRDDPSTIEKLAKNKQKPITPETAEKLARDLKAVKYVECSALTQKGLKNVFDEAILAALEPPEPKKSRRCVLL
# [2] = target: Cell division control protein 42 homolog (Homo sapiens) (UniProt P60953); experiment: wildtype Cdc42 GTP-binding inhibitors, dose response, biochemical, multiplex bead flow cytometry, Bodipy-FL-GTP (AID 1334;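 active = fitted half-maximal concentration within the tested range, moderate curve steepness, significant signal drop, and little compound fluorescence or bead-linkage interference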); settings: bead-based flow cytometry, Bodipy-FL-GTP binding to GST-Cdc42; at 100 µM (top of the series) unless noted
# [3] = target: GTPase HRas (Homo sapiens) (UniProt P01112); experiment: inhibitors of GTP binding to wildtype Ras, dose response, biochemical, multiplex bead flow cytometry (AID 1335;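 active = fitted half-maximal concentration within 10 nM to 100 µM, steepness 0.5 to 2, significant signal drop, low assay interference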); settings: bead-based flow cytometry, Bodipy-GTP binding to GST-Ras; at 100 µM (top of the series) unless noted
# GTPase HRas (Homo sapiens), sequence (P01112 whole entry, looked up): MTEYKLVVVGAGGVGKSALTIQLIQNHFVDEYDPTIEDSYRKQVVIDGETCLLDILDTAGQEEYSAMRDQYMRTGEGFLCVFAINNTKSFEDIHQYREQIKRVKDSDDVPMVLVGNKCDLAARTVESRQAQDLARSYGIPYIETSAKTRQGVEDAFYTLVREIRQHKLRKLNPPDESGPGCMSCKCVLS
# [4] = tested on: Ras-related protein Rab-7a (dog), GTP binding; experiment: Rab7 GTP binding inhibitors, potency, dose response, biochemical, wildtype, multiplex bead flow cytometry (AID 1336; call rule not given here)
# [5] = target: Ras-related C3 botulinum toxin substrate 1 (Homo sapiens) (UniProt P63000); experiment: wildtype Rac1 GTP binding inhibitors, dose response, biochemical, multiplex bead flow cytometry (AID 1340;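 active = dose curve with midpoint inside tested range, moderate steepness, plateau gap beyond fit error, low compound glow and bead-link interference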); settings: GST-Rac1 beads, Bodipy-FL-GTP binding; at 100 µM (top of the series) unless noted
# [6] = target: GTPase HRas (Homo sapiens) (UniProt P01112); experiment: activated Ras mutant GTP binding inhibitors, dose response, biochemical, multiplex bead flow cytometry (AID 1341;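 active = dose-response curve with midpoint inside the tested range, moderate steepness, significant amplitude and little compound fluorescence or bead-attachment interference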;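 note: GST-tagged constitutively activated Ras mutant immobilized on beads and multiplexed with other GTPases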)
# [7] = RPL19A-GFP modulators, yeast TOR pathway, confirmation, cell-based, S. cerevisiae, flow cytometry, cherry picks, mother/daughter gates (AID 2270;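 active = GFP response below 50% of the DMSO control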); settings: S. cerevisiae RPL19A-GFP strain, 3 h, at 10 µM, stronger effect = lower value, 100 = same GFP as DMSO wells
# [8] = LAP4-GFP expression modulators in yeast, confirmation, cell-based, cherry picks, flow cytometry, mother/daughter gates (AID 2271;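 active = GFP response above 150% of the DMSO control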;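 note: ratio of sample to DMSO plate mean so 100% equals DMSO level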); settings: S. cerevisiae LAP4-GFP strain, 3 h, at 10 µM, stronger effect = higher value, 100 means same as DMSO control
# [9] = modulators of MEP2-GFP levels in yeast, confirmation, S. cerevisiae, flow cytometry GFP, cherry picks (AID 2272;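 active = GFP response above 150% of the DMSO control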;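 note: ratio of well signal to plate DMSO mean so 100% equals DMSO level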); settings: S. cerevisiae MEP2-GFP strain, 3 h, at 10 µM, stronger effect = higher value
# [10] = AGP1-GFP expression modulators, hit retest, confirmation, cell-based, flow cytometry, S. cerevisiae, cherry picks (AID 2273;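 active = GFP response above 150% of the DMSO level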;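 note: median GFP channel fluorescence over the whole cell population gate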); settings: S. cerevisiae AGP1-GFP strain, 3 h, at 10 µM
# [11] = modulators of CIT2-GFP expression in yeast, confirmation, S. cerevisiae, GFP fusion, cherry picks, mother/daughter gates (AID 2274;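 active = GFP response above 150% of the DMSO level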); settings: S. cerevisiae CIT2-GFP strain, flow cytometry, 3 h, at 10 µM, stronger effect = higher value
# [12] = inhibitors of CD8+ T cell-vesicle binding, pilot screen, LFA-1/ICAM-1 modulator project, MLPCN validation set, flow cytometry (AID 2523;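 active = response below a set limit, under 55% cells CD8-positive and vesicle-bound, and CD8 cells' 90th-percentile brightness under 279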;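 for vesicle binding response: mean PE anti-B7-1 fluorescence of CD8+ cells relative to row control; 100% = QL9-loaded vesicles with DMSO vehicle in the same plate row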); settings: 2C mouse CD8+ T cells, at 7 µM, stronger effect = lower value; double positive events: measured here: CD8+/vesicle+ event percentage
# [13] = superoxide lowering in aged yeast cells, pilot screen, validation compound set (AID 2706;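 active = superoxide response below 65% of plate, a cut near 3 SD across the whole screen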;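 note: yeast exposed to compound for one week at 30 degrees C before staining; 100% = mean of all compound wells on the same plate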); settings: S. cerevisiae aging, superoxide DHE fluorescence; at 10 µM; stronger effect = lower value
# [14] = target: Beta-adrenergic receptor kinase 1 (Homo sapiens) (UniProt P25098); experiment: GRK2 binders displacing RNA aptamer, biochemical, validation, human GRK2, bead flow cytometry (AID 488806;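 active = aptamer binding inhibition above 30%, about 3 SD of noise from non-fluorescent compounds; inactive = inhibition at or below 30%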); settings: bead-bound GRK2, FAM-aptamer displacement, at 10 µM, stronger effect = higher value
# Beta-adrenergic receptor kinase 1 (Homo sapiens), sequence (P25098 whole entry, looked up): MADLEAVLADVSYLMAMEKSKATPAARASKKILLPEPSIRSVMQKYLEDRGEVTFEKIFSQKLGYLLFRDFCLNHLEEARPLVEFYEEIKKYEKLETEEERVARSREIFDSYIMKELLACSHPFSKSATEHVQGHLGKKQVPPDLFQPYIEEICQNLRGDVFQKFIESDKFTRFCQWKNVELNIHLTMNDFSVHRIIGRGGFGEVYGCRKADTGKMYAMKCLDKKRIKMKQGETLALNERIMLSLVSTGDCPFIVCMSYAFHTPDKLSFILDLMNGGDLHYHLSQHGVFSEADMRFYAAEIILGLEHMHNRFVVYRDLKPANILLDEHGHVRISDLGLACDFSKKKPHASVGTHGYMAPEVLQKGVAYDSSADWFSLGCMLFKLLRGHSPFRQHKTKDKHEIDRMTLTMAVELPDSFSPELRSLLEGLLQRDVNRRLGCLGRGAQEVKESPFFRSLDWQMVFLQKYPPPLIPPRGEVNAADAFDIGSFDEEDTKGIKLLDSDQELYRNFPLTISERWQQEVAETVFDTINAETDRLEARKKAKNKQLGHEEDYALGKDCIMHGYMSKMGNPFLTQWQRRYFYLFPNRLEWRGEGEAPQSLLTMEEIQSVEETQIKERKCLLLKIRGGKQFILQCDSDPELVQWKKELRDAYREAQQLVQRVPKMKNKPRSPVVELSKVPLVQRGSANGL
# [15] = target: Beta-2 adrenergic receptor (Homo sapiens) (UniProt P07550); experiment: beta2AR agonists driving receptor internalization, pilot screen, cell-based, FAP fluorogen, flow cytometry, validation set (AID 504459;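 active = percent response above 42, roughly 3 SD of non-fluorescent test compounds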;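 note: agonist-driven loss of surface beta2AR via internalization measured by FAP dye flow cytometry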); settings: Am2.2-beta2AR cells, FAP surface receptor flow cytometry; at 10 µM; stronger effect = higher value
# Beta-2 adrenergic receptor (Homo sapiens), sequence (P07550 whole entry, looked up): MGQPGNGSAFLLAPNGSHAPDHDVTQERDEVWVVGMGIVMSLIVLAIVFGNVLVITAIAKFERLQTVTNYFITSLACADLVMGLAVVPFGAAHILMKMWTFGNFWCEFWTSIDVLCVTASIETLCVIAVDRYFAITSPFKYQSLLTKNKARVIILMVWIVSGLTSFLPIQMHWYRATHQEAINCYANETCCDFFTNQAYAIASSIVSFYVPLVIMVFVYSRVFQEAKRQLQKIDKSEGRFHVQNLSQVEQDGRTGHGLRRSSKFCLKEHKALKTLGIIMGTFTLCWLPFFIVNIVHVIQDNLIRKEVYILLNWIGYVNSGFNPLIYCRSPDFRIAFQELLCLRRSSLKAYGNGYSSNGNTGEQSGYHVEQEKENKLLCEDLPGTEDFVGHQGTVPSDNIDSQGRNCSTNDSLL
# [16] = target: AP-2 complex subunit beta (Homo sapiens) (UniProt P63010); experiment: inhibitors of arrestin peptide binding to AP2, pilot screen, biochemical, validation set, GST-AP2 beads, flow cytometry (AID 504541;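 active = inhibition above 54%, about 3 SD of non-fluorescent compounds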;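 note: AP2 carries R879A mutation and is captured from E. coli lysate; bead-bound FITC arrestin peptide fluorescence measuring arrestin peptide binding to AP2; 0% = DMSO wells and 100% = excess unlabeled arrestin peptide control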); settings: FITC arrestin peptide, at 10 µM, stronger effect = higher value, AP2 beta2 appendage fragment, R879A mutant
# AP-2 complex subunit beta (Homo sapiens), sequence (P63010 whole entry, looked up, the tested form may be a part, one chain of several): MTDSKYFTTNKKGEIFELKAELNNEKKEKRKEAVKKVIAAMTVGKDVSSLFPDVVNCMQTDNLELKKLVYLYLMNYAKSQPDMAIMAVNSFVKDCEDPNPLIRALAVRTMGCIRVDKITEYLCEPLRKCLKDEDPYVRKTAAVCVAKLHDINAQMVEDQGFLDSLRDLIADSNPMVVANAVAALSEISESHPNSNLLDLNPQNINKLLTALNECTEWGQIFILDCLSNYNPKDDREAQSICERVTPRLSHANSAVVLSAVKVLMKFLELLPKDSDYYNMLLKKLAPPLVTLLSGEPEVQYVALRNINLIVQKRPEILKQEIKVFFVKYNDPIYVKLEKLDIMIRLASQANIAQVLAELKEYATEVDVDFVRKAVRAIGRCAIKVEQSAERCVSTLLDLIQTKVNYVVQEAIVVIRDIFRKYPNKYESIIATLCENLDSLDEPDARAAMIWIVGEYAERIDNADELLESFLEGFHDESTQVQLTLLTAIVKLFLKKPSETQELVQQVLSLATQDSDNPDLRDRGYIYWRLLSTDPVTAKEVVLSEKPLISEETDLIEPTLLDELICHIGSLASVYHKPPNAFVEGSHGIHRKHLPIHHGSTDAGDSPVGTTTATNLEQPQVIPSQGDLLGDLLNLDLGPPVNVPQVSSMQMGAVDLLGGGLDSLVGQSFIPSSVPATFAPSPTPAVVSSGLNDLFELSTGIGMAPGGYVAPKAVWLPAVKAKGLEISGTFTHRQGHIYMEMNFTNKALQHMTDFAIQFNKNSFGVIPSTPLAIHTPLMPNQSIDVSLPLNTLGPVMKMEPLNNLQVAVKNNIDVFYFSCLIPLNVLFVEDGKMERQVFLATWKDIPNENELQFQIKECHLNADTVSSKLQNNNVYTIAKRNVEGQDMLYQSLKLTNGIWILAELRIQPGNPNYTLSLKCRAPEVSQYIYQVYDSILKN
# [17] = yeast V-ATPase proton transport modulators, S. cerevisiae, pHLuorin, HTS validation (AID 504600; in the data active = response above about 15%;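 note: plate controls were DMSO for no effect and reference compound for full effect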); settings: S. cerevisiae pHLuorin cytosolic pH, at 10 µM, stronger effect = higher value
# [18] = tested on: anti-desmoglein-3 scFv antibody binding to human DSG3; experiment: inhibitors of anti-DSG3 scFv binding to DSG3, pilot screen, biochemical, validation compound set, bead-based, flow cytometry (AID 588368;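 active = binding below the plate cutoff, the plate median minus 3 SD, with a reading above zero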;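 note: signal is the median channel fluorescence of bead-bound GFP antibody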); settings: Protein G beads, DSG3-Fc, scFv-GFP binding, at 10 µM, stronger effect = lower value
# [19] = inhibitors of fungal efflux pumps CDR1, CDR2, MDR1, pilot screen, validation compound set, multiplex, phenotypic (AID 588506;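 active = efflux inhibition above 0.42, the validation set average plus 4 SD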;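 note: Nile Red retained in cells so higher fluorescence means more efflux inhibition; 0 = negative control wells and 1 = enniatin B 25 µM full block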); settings: S. cerevisiae pump-expressing triplex, Nile Red efflux flow cytometry; at 10 µM; stronger effect = higher value; the pumps come from Candida albicans
# [20] = target: ATP-binding cassette sub-family B member 6 (Homo sapiens) (UniProt Q9NP58); experiment: ABCB6 transporter inhibitors, pilot screen, K562-ABCB6 cells, flow cytometry, validation set (AID 588550;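 active = inhibition above the screen-wide mean plus 3 SD, about 51%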;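 note: 0% = DMSO wells and 100% = benzethonium chloride 70 µM positive control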); settings: K562-ABCB6 porphyrin accumulation, 1 h, at 10 µM, stronger effect = higher value
# ATP-binding cassette sub-family B member 6 (Homo sapiens), sequence (Q9NP58 whole entry, looked up): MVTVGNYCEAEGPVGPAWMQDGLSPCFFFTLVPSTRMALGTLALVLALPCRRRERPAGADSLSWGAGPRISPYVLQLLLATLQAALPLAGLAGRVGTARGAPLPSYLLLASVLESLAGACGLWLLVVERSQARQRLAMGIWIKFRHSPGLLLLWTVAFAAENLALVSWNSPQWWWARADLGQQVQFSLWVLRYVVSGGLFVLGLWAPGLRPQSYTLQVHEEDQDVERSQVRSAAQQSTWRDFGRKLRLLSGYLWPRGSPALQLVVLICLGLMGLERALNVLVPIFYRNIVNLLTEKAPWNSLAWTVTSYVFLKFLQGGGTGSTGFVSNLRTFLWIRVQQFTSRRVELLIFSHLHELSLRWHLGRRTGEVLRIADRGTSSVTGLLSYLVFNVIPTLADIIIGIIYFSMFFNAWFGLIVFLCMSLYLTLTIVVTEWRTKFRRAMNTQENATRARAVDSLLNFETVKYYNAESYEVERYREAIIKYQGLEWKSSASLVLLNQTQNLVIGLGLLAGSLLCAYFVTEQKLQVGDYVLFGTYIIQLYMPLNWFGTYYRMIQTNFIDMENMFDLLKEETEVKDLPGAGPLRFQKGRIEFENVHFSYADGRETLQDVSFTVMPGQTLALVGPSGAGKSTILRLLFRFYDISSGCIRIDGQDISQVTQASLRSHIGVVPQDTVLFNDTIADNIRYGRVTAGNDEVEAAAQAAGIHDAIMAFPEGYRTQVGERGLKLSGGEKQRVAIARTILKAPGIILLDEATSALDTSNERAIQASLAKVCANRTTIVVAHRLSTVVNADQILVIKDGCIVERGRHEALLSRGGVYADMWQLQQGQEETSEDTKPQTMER
# [21] = promoters of myeloid differentiation in arrested cells, primary screen, cell-based, GFP/MAC1 double positive, flow cytometry, validation set (AID 588685;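 active = differentiation response of at least 50%, scaled between solvent and reference control, from cells with both markers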;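 note: compound exposure lasts four days before antibody staining and flow analysis; 0% = DMSO wells and 100% = 5 µM fulvestrant positive control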); settings: ER-HoxA9 marrow cells, stronger effect = higher value, normalized: vehicle 0, fulvestrant 100
# [22] = compound autofluorescence in yeast s288c, dose response, artefact control for yeast TOR pathway GFP screen, s288c strain (AID 2757;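 active = fluorescence span over the dose series, or activity score, above about 33, limit read from the data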;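 note: thousands of bead-calibrated equivalent soluble fluorophore molecules from median cell fluorescence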); settings: S. cerevisiae s288c, 520 nm autofluorescence, flow cytometry, 3 h; at 33 µM; stronger effect = higher value; zero means same as solvent-only cells
# [23] = measured here: daughter cell gate
# [24] = measured here: mother cell gate
# [25] = measured here: daughter cell gate response
# [26] = measured here: mother cell gate response
smiles,measurement,setting,value
CN(C)c1ccc(/C=C/C(=O)c2cccc(Br)c2)cc1,outcome,[1],inactive
same,"fluorescence, percent of control (lower = inhibition)",[2],120%
same,"GTP binding, percent of control",[3],213%
same,outcome,[4],inactive
same,"GTP binding signal, raw median fluorescence (lower = inhibition) (MCF (arbitrary fluorescence units))",[5],225
same,outcome,[6],inactive
same,GFP response vs DMSO,[7],104% (inactive)
same,GFP response vs DMSO,[7]; [23],105%
same,GFP response vs DMSO,[7]; [24],104%
same,GFP response relative to DMSO,[8],99.5% (inactive)
same,GFP response relative to DMSO,[8]; [25],97.5%
same,GFP response relative to DMSO,[8]; [26],102%
same,GFP response vs DMSO,[9],112% (inactive)
same,"GFP response, % of DMSO",[10],94% (inactive)
same,"GFP response, % of DMSO",[11],98.8% (inactive)
same,"GFP response, % of DMSO",[11]; [23],97.4%
same,"GFP response, % of DMSO",[11]; [24],98.1%
O=C(O)c1ccccc1OCc1ccccc1Br,outcome,[1],inactive
same,"fluorescence, percent of control (lower = inhibition)",[2],84.6%
same,"GTP binding, percent of control",[3],98%
same,outcome,[4],inactive
same,"GTP binding signal, raw median fluorescence (lower = inhibition) (MCF (arbitrary fluorescence units))",[5],65.5
same,outcome,[6],inactive
CCN1/C(=C/C=C/C=C/c2sc3ccccc3[n+]2CC)Sc2ccccc21,outcome,[1],inactive
same,"fluorescence, percent of control (lower = inhibition)",[2],1.8%
same,"GTP binding, percent of control",[3],2%
same,"GTP binding, % of control",[4],4.4% [at 3.7 µM] (inactive)
same,"GTP binding signal, raw median fluorescence (lower = inhibition) (MCF (arbitrary fluorescence units))",[5],1.8
same,outcome,[6],inactive
same,double positive events,[12],81.6%
same,vesicle binding response,[12],109% (inactive)
same,superoxide response (% of plate),[13],89.6% (inactive)
same,aptamer binding inhibition,[14],39% (active)
same,response,[15],-16.6% (inactive)
same,inhibition,[16],75.8% (active)
same,response,[17],-3.07% (inactive)
same,binding (% of control),[18],121% (inactive)
same,efflux inhibition (fraction of control),[19],0.73 (active)
same,inhibition,[20],10% (inactive)
same,differentiation response,[21],7.37% (inactive)
O=C(/C=C/c1ccc(Cl)c([N+](=O)[O-])c1)c1cccnc1,outcome,[1],inactive
same,"fluorescence, percent of control (lower = inhibition)",[2],30.5%
same,"GTP binding, percent of control",[3],73.5%
same,outcome,[4],inactive
same,"GTP binding signal, raw median fluorescence (lower = inhibition) (MCF (arbitrary fluorescence units))",[5],206
same,outcome,[6],inactive
same,GFP response vs DMSO,[7],91.5% (inactive)
same,GFP response vs DMSO,[7]; [23],89.7%
same,GFP response vs DMSO,[7]; [24],84.1%
same,GFP response relative to DMSO,[8],207% (active)
same,GFP response relative to DMSO,[8]; [25],192%
same,GFP response relative to DMSO,[8]; [26],215%
same,GFP response vs DMSO,[9],105% (inactive)
same,"GFP response, % of DMSO",[10],107% (inactive)
same,"GFP response, % of DMSO",[11],86% (inactive)
same,"GFP response, % of DMSO",[11]; [23],102%
same,"GFP response, % of DMSO",[11]; [24],72.8%
same,fluorescence change (kMESF span),[22],1.02 (inactive)
COC(=O)c1ccc2nc(Nc3nc4c(F)cc(F)cc4s3)sc2c1,outcome,[1],inactive
same,"fluorescence, percent of control (lower = inhibition)",[2],33.7%
same,"GTP binding, percent of control",[3],85.9%
same,outcome,[4],inactive
same,"GTP binding signal, raw median fluorescence (lower = inhibition) (MCF (arbitrary fluorescence units))",[5],286
same,outcome,[6],inactive
same,GFP response vs DMSO,[7],98.2% (inactive)
same,GFP response vs DMSO,[7]; [23],97.3%
same,GFP response vs DMSO,[7]; [24],98.3%
same,GFP response relative to DMSO,[8],91.2% (inactive)
same,GFP response relative to DMSO,[8]; [25],90.4%
same,GFP response relative to DMSO,[8]; [26],93%
same,GFP response vs DMSO,[9],101% (inactive)
same,"GFP response, % of DMSO",[10],102% (inactive)
same,"GFP response, % of DMSO",[11],99.7% (inactive)
same,"GFP response, % of DMSO",[11]; [23],98.4%
same,"GFP response, % of DMSO",[11]; [24],98.7%
